Measurements reported in PubChem BioAssay (NCATS).
Inconclusive results are not listed. Where a call stands in place of a potency, no number is given. Calls of active or inactive are those of the source. The call rests on the fitted dose curve; in most records, active means well fitted curve in the direction sought with a large enough effect; inconclusive means small, poorly fitted or top-dose-only effect, or another doubt; inactive means no such curve, though single readings can be large; an effect the other way counts as inactive or inconclusive.

Experiments:
[1] = qHTS of pediatric cancer cell lines to identify multiple opportunities for drug repurposing: Confirmatory screen for NB1643 cells (AID 1347109); further: nearly all actives have a fitted effect of over 45% in size; further: potency means the concentration at half of the fitted maximal effect
Summary of the method: (§1)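 Viability after 48 h compound treatment at 37C, 500-1,000 cells/well, read as ATP luminescence with CellTiter-Glo. Primary screens used 11-point (MIPE, 0.78 nM-46 µM) or 8-point (NPC, 0.59 nM-46 µM) final concentrations; follow-up screens used 11-point dilutions.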

[2] = qHTS of pediatric cancer cell lines to identify multiple opportunities for drug repurposing: Confirmatory screen for A673 cells (AID 1347110); further: nearly all actives have a fitted effect of over 65% in size; further: potency means the concentration at half of the fitted maximal effect
Summary of the method: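 Concentration-response curves came straight from titrations: 11 points (0.78 nM to 46 µM) for MIPE and several concentrations (0.59 nM to 46 µM) for NPC in primary, 11 points in follow-up. Readout: ATP luminescence at 48 h.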

[3] = qHTS of pediatric cancer cell lines to identify multiple opportunities for drug repurposing: Confirmatory screen for SK-N-MC cells (AID 1347111);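 further: cells exposed to compound for 48 h before the readout; nearly all actives have a fitted effect of over 70% in size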; further: potency means the concentration at half of the fitted maximal effect
Summary of the method: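 SK-N-MC cells at 500-1,000 cells/well in growth media were pre-incubated 5 h, then exposed to compounds at 11-point dilutions for 48 h at 37 degrees C, 5% CO2. Viability was read as CellTiter-Glo luminescence.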

[4] = qHTS of pediatric cancer cell lines to identify multiple opportunities for drug repurposing: Confirmatory screen for LAN-5 cells (AID 1347113); further: nearly all actives have a fitted effect of over 65% in size; further: potency means the concentration at half of the fitted maximal effect
Summary of the method: as §1

[5] = qHTS of pediatric cancer cell lines to identify multiple opportunities for drug repurposing: Confirmatory screen for DAOY cells (AID 1347114); further: nearly all actives have a fitted effect of over 65% in size; further: potency means the concentration at half of the fitted maximal effect
Summary of the method: (§2)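 Viability measured as metabolically active cells via CellTiter-Glo luminescence following 48 hours of compound exposure, 11-point dilutions in confirmatory testing. 500-1,000 cells/well plated 5 hours before dosing; controls were DMSO and 2.3 µM bortezomib.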

[6] = qHTS of pediatric cancer cell lines to identify multiple opportunities for drug repurposing: Confirmatory screen for SJ-GBM2 cells (AID 1347116); further: nearly all actives have a fitted effect of over 60% in size; further: potency means the concentration at half of the fitted maximal effect
Summary of the method: as §2

[7] = qHTS of pediatric cancer cell lines to identify multiple opportunities for drug repurposing: Confirmatory screen for TC32 cells (AID 1347118); further: nearly all actives have a fitted effect of over 65% in size; further: potency means the concentration at half of the fitted maximal effect
Summary of the method: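 TC32 cells, 500-1,000/well in growth medium, compound-treated 48 h at 37 °C; viability from CellTiter-Glo luminescence. Primary screen: MIPE 11-point (0.78 nM–46 µM final), NPC 8-point (0.59 nM–46 µM final); confirmatory at 11-point dilutions.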

[8] = qHTS of pediatric cancer cell lines to identify multiple opportunities for drug repurposing: Confirmatory screen for control Hh wild type fibroblast cells (AID 1347121); further: nearly all actives have a fitted effect of over 70% in size; further: potency means the concentration at half of the fitted maximal effect
Summary of the method: as §1

[9] = qHTS of pediatric cancer cell lines to identify multiple opportunities for drug repurposing: Confirmatory screen for U-2 OS cells (AID 1347122); further: nearly all actives have a fitted effect of over 65% in size; further: potency means the concentration at half of the fitted maximal effect
Summary of the method: as §1

[10] = qHTS of pediatric cancer cell lines to identify multiple opportunities for drug repurposing: Confirmatory screen for Rh41 cells (AID 1347123);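 further: 48 h compound exposure; nearly all actives have a fitted effect of over 60% in size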; further: potency means the concentration at half of the fitted maximal effect
Summary of the method: as §1

[11] = qHTS of pediatric cancer cell lines to identify multiple opportunities for drug repurposing: Confirmatory screen for RD cells (AID 1347124); further: potency means the concentration at half of the fitted maximal effect
Summary of the method: as §1

[12] = qHTS of pediatric cancer cell lines to identify multiple opportunities for drug repurposing: Confirmatory screen for Rh18 cells (AID 1347125); further: nearly all actives have a fitted effect of over 55% in size; further: potency means the concentration at half of the fitted maximal effect
Summary of the method: as §1

[13] = qHTS of pediatric cancer cell lines to identify multiple opportunities for drug repurposing: Confirmatory screen for Rh30 cells (AID 1347126); further: nearly all actives have a fitted effect of over 55% in size; further: potency means the concentration at half of the fitted maximal effect
Summary of the method: as §1

[14] = qHTS of pediatric cancer cell lines to identify multiple opportunities for drug repurposing: Confirmatory screen for Saos-2 cells (AID 1347127); further: nearly all actives have a fitted effect of over 60% in size; further: potency means the concentration at half of the fitted maximal effect
Summary of the method: as §1

[15] = molecular target: N-terminal Xaa-Pro-Lys N-methyltransferase 1 (Homo sapiens) (UniProt Q9BV86); assay: qHTS Assay for Inhibitors of N-terminal methyltransferase 1 (NTMT1): LOPAC validation of the NTMT1 SAHH-coupled ThioGlo3 Assay (AID 1347143);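 further: SAH from peptide methylation measured as thiol fluorescence via SAHH coupling and ThioGlo3; nearly all actives have a fitted effect of over 70% in size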; further: potency means the concentration at half of the fitted maximal effect
Chain of N-terminal Xaa-Pro-Lys N-methyltransferase 1 (Homo sapiens) (Q9BV86 whole entry, looked up): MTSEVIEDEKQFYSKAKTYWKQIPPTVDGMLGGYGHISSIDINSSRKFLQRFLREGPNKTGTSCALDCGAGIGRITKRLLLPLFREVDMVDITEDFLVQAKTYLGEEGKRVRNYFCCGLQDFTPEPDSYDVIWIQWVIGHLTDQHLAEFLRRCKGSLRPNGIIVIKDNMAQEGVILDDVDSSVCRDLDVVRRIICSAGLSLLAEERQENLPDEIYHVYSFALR
Summary of the method: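 Steps: dispense 125nM NTMT1; pin-transfer test compounds at several concentrations, with 1uM RCC1-6 peptide as control; incubate 1 min; start with reagent holding 100uM SAM, 10uM SAHH, 15uM ThioGlo3; read at 0 and 30 min.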

[16] = qHTS of pediatric cancer cell lines to identify multiple opportunities for drug repurposing: Confirmatory screen for NB-EBc1 cells (AID 1347115); further: nearly all actives have a fitted effect of over 45% in size; further: potency means the concentration at half of the fitted maximal effect
Summary of the method: as §1

[17] = tested on: Zika virus NS2B-NS3 protease (unlinked); assay: Optimization of GU AMC qHTS for Zika virus inhibitors: Unlinked NS2B-NS3 protease assay (AID 1347151); further: series mostly up to about 52 µM; nearly all actives have a fitted effect of over 80% in size
Summary of the method: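 Fluorescence read-out (340 nm ex / 450 nm em) of AMC peptide cleavage, taken immediately and after 15 min at room temperature (~20% conversion). Enzyme was the unlinked NS2B–NS3 complex at 25 nM in Tris pH 8.0 buffer.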

Structure (SMILES)	Potency [1]	Potency [2]	Potency [3]	Potency [4]	Potency [5]	Potency [6]	Potency [7]	Potency [8]	Potency [9]	Potency [10]	Potency [11]	Potency [12]	Potency [13]	Potency [14]	Potency [15]	Potency [16]	Potency [17]
NC12CC3CC(CC(C3)C1)C2	inactive	inactive	inactive	inactive	inactive	inactive	inactive	inactive	inactive	inactive	inactive	inactive	inactive	inactive	inactive		
NCCCCCC(=O)O															inactive		
CS(=O)(=O)CCNCc1ccc(-c2ccc3ncnc(Nc4ccc(OCc5cccc(F)c5)c(Cl)c4)c3c2)o1		20.8 µM (active)							20.8 µM (active)	8.27 µM (active)	inactive	14.7 µM (active)	14.7 µM (active)			inactive	
O=C1c2c(O)ccc(O)c2C(=O)c2c(NCCNCCO)ccc(NCCNCCO)c21	0.369 µM (active)	0.147 µM (active)	0.208 µM (active)	0.165 µM (active)	7.37 µM (active)	2.08 µM (active)	0.131 µM (active)	14.7 µM (active)	5.22 µM (active)	0.465 µM (active)	2.61 µM (active)	2.61 µM (active)	4.14 µM (active)	0.737 µM (active)	50.1 µM (active)	0.414 µM (active)	inactive
CC(C)Cc1ccc(C(C)C(=O)O)cc1 (centres undefined)	inactive	6.57 µM (active)	3.69 µM (active)		3.69 µM (active)	1.31 µM (active)	3.69 µM (active)	inactive		4.65 µM (active)	1.31 µM (active)	inactive	inactive		inactive	inactive	inactive
CN(C)C(=O)C(CCN1CCC(O)(c2ccc(Cl)cc2)CC1)(c1ccccc1)c1ccccc1															inactive		
CN1C2CCC1CC(OC(=O)C(CO)c1ccccc1)C2 (centres undefined)															inactive		
CCCCc1oc2ccccc2c1C(=O)c1cc(I)c(OCCN(CC)CC)c(I)c1	44.7 µM (active)	56.2 µM (active)	22.4 µM (active)	35.5 µM (active)	31.6 µM (active)	79.4 µM (active)	28.2 µM (active)	70.8 µM (active)	28.2 µM (active)	17.8 µM (active)		50.1 µM (active)	56.2 µM (active)	44.7 µM (active)		56.2 µM (active)	
O=C(c1ccc(OCCN2CCCCC2)cc1)c1c(-c2ccc(O)cc2)sc2cc(O)ccc12		20.8 µM (active)	16.5 µM (active)		32.9 µM (active)		16.5 µM (active)	inactive	inactive	20.8 µM (active)		inactive	3.69 µM (active)			inactive	
Clc1ccc(C(c2ccccc2Cl)C(Cl)Cl)cc1 (centres undefined)	inactive			inactive		inactive	inactive	inactive	inactive		inactive	inactive	inactive	inactive		inactive	
COc1nc(C)nc(Cl)c1NC1=NCCN1															inactive		
O=C1N(c2ccccc2)c2ccccc2C1(Cc1ccncc1)Cc1ccncc1															inactive		
CCC1(c2ccccc2)C(=O)NCNC1=O				inactive	inactive	inactive		inactive	inactive	inactive	inactive	inactive	inactive	inactive	inactive	inactive	inactive
CC(C)NCC(O)c1ccc(O)c(O)c1 (centres undefined)	inactive		2.33 µM (active)		inactive			inactive	7.37 µM (active)		inactive					inactive	inactive
CC(COc1ccccc1)N(CCCl)Cc1ccccc1 (centres undefined)	16.5 µM (active)		10.4 µM (active)	20.8 µM (active)			7.37 µM (active)		inactive	13.1 µM (active)		18.5 µM (active)	16.5 µM (active)	14.7 µM (active)			
CS(=O)(=O)Nc1ccc([N+](=O)[O-])cc1Oc1ccccc1	inactive	inactive		inactive				inactive	inactive	18.5 µM (active)		inactive	inactive	inactive			inactive
Clc1ccc2nsnc2c1NC1=NCCN1	26.1 µM (active)		inactive	inactive	inactive	inactive	inactive	inactive	inactive	inactive		inactive	7.37 µM (active)	20.8 µM (active)		inactive	
CC(CCc1ccc(O)cc1)NCCc1ccc(O)c(O)c1 (centres undefined)	inactive		9.27 µM (active)	inactive	inactive		20.8 µM (active)	inactive	inactive	inactive	inactive	inactive	inactive			5.85 µM (active)	inactive
